# Source: PubChem (National Center for Advancing Translational Sciences (NCATS))
# IL-1B inflam inh: qHTS for Inhibitors of Inflammasome Signaling: IL-1-beta AlphaLISA Primary Screen; activity change, % at 57.5 µM; AID 743279, 2014; 360,000 tested, 4.7% active; THP-1 LPS/ATP IL-1B secretion, AlphaLISA, 16 h; active compounds read low; in the data active means activity change below about -50%; inconclusive means mostly about -30% to -49%; further: on the % scale 0 is the no-effect control and ±100 the full control effect
#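 Secreted IL-1B measured by AlphaLISA bead assay after 16 h compound exposure of THP-1 cells; compounds (final up to 57.5 uM) added 1 h before LPS (250 ng/mL) and ATP (1.25 mM) stimulation; lower signal means less secretion.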
# TDP1 cell noCPT: qHTS for Inhibitors of human tyrosyl-DNA phosphodiesterase 1 (TDP1): qHTS in cells in absence of CPT; Potency, µM (highest dose often 46.2 µM), for inactives: at the highest dose activity change, negative = growth inhibition, actives largely listed as inhibitors; 420,000 tested, 15% active; AID 686978, 2013; DT40 Tdp1-/- hTDP1 cells, no CPT, ATP luminescence, 48 h; further: potency means the concentration at half of the fitted maximal effect; on the % scale 0 is the no-effect control and ±100 the full control effect; nearly all actives have a fitted effect of over 55% in size
#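 Growth of hTDP1-complemented DT40 Tdp1-knockout cells is measured by ATP luminescence after at least 48 hr compound exposure at 37 °C, with DMSO substituting for the 20 nM CPT used in the parallel screen.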
# HepG2 viability: qHTS for Inhibitors of TGF-b: Cytotox Counterscreen | Potency, µM (titrated, usually from 46.1 µM), for inactives: at the highest dose activity change, negative = cytotoxicity, hits mostly cytotoxic | HepG2 CAGA-GFP viability, ATP luminescence, 18 h | 410,000 tested, 0.76% active | AID 588856, 2011; further: potency means the concentration at half of the fitted maximal effect
#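 CellTiter-Glo luminescence gave cytotoxicity after 18 hours at 37 degrees C. The cells were HepG2 CAGA-GFP in 1% FBS DMEM, stimulated with 500 pg/mL TGF-beta after compound addition. %Activity was normalised to no-cell wells (complete cell-killing) and DMSO (no toxicity), and curves were fitted and classified.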
# TDP1 inh: qHTS Assay for Inhibitors of Tyrosyl-DNA Phosphodiesterase (TDP1). Tyrosyl-DNA phosphodiesterase 1 (Homo sapiens), Q9NUW8. recombinant TDP1, AlphaScreen DNA substrate cleavage. Potency, µM (highest dose often 130 µM), inactives show at the highest dose activity change, negative = inhibition, usual class: inhibitors. 350,000 tested, 0.28% active; further: potency means the concentration at half of the fitted maximal effect; on the % scale 0 is the no-effect control and ±100 the full control effect; nearly all actives have a fitted effect of over 40% in size
# Target sequence (Q9NUW8 whole entry, looked up): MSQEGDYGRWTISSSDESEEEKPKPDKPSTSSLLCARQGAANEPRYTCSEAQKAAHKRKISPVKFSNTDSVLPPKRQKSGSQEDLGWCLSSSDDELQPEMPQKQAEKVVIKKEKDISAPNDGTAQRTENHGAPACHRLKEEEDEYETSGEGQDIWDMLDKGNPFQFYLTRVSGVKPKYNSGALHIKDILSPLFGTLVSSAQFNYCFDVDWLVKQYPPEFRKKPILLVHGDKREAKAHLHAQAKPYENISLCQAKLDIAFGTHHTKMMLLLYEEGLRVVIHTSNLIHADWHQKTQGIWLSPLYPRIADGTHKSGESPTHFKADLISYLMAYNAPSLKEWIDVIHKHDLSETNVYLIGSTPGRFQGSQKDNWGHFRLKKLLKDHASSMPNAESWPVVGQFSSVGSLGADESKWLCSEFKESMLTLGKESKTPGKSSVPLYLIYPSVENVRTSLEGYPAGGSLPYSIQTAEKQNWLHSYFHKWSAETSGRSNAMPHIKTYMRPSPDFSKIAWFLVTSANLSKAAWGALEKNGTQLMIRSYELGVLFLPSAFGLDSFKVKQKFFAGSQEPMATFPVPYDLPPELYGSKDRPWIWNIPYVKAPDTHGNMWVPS
#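 Enzyme-compound mixtures sat 15 min at room temperature, followed by a 5 min reaction with 15 nM final substrate and 10 min with AlphaScreen beads. Recombinant human Tdp1 was used at 1 nM final.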
# TGFb SMAD3 inh: qHTS for Inhibitors of TGF-b | HepG2 CAGA-GFP TGF-b/SMAD3 reporter, GFP fluorescence, 18 h; TGF-beta stimulated, 500 pg/mL final | Potency, µM (series often up to 46.1 µM), without a hit: top-dose activity, negative = inhibition, usual class: inhibitors | 410,000 tested, 1.2% active; further: potency means the concentration at half of the fitted maximal effect; on the % scale 0 is the no-effect control and ±100 the full control effect; nearly all actives have a fitted effect of over 65% in size
#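 Smad-responsive CAGA-GFP expression was quantified in HEPG2 cells exposed to compounds and 500 pg/mL final TGF-beta for 18 h at 37 degrees C; unstimulated wells defined full inhibition.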
# DT40 TDP1 CPT: qHTS for Inhibitors of human tyrosyl-DNA phosphodiesterase 1 (TDP1): qHTS in cells in presence of CPT | chicken DT40 Tdp1-/-;hTDP1 cells + 20 nM CPT, ATP luminescence, 48 h | Potency, µM (top dose mostly 46.2 µM), for inactives: top-dose activity change, negative = growth inhibition, actives largely listed as inhibitors | 420,000 tested, 12% active; further: potency means the concentration at half of the fitted maximal effect; on the % scale 0 is the no-effect control and ±100 the full control effect; nearly all actives have a fitted effect of over 55% in size
#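 Cell growth measured by CellTiter-Glo luminescence after a minimum 48 h, 37 C compound exposure with 20 nM CPT in Tdp1-knockout DT40 cells stably expressing hTDP1, seeded 400/well; qHTS titration format.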
# * = called active by the depositor; u = inconclusive; x = no result shown; [ ] = another dose, or the depositor's remark. A selection: hits, their analogues and other compounds. The true share with any hit is near 19%. Unless noted, the call rests on the fitted dose curve; in most records, active means well fitted curve in the direction sought with a large enough effect; inconclusive means small, poorly fitted or top-dose-only effect, or another doubt; inactive means no such curve, though single readings can be large; an effect the other way counts as inactive or inconclusive.
SMILES,IL-1B inflam inh,TDP1 cell noCPT,HepG2 viability,TDP1 inh,TGFb SMAD3 inh,DT40 TDP1 CPT
C=CCn1c(CCC(=O)O)ccc1-c1ccc(OC)cc1,17,-9%,-9%,9%,0%,-3%
Cc1ccc(C(=O)Nc2nc(C(N)C(C)C)cs2)cc1 (centres undefined),u,16µM*,-30%,x,-1%,u
O=S(=O)(c1ccc(Cl)cc1)N1CCC2(CC1)OCCN2S(=O)(=O)c1cccs1,-13,18µM*,0%,3%,-18%,u
COc1cccc(-c2nnc(SCC(=O)NC3CCCCC3)o2)c1,x,u,-72%,-8%,-2%,u
CCOc1cc(C2Sc3ccccc3NC3=C2C(=O)c2ccccc23)ccc1O (centres undefined),x,u,-35%,12%,-33%,u
CC1CCN(S(=O)(=O)c2ccc3c(ccc(=O)n3CC(=O)NCc3ccccc3)c2)CC1,x,u,-20%,-1%,u,-29%
O=C(NCc1cccc(F)c1)c1ccc(-n2cnc3cccnc32)cc1,x,u,-12%,3%,0%,u
COc1ccc(CN(Cc2ccco2)c2cnc(S(C)(=O)=O)nc2C(=O)Nc2ccc(F)cc2)cc1,x,u,4%,5%,8%,u
C/C(=N\NC(=O)c1ccccc1)c1c(C)[nH]n(-c2ccccc2)c1=O,103,0.41µM*,-42%,5%,u,0.15µM*
CN(C)c1ccc(C(=O)Nc2c(C(=O)NC(C)(C)C)oc3ccccc23)cc1,x,u,-1%,2%,5%,u
COc1ccc(NC(=O)Nc2cccc3c2O[C@H](CN(C)S(=O)(=O)c2ccccc2)[C@@H](C)CN([C@H](C)CO)C3=O)cc1,-17,u,-2%,2%,u,18µM*
Cc1ccc(OCCn2c(CCNC(=O)C3CCCCC3)nc3ccccc32)cc1,x,x,0%,3%,5%,x
CC(=O)Nc1ccc(S(=O)(=O)NC(CC(=O)N(C)Cc2ccccc2)C(C)C)cc1 (centres undefined),-3,23µM*,1%,3%,34%,12µM*
COc1ccc(NC(=O)C(c2ccc(Cl)cc2)C(C)C)cn1 (centres undefined),-16,-16%,-6%,2%,11%,-25%
CN1CCCC1CCNC1C2CC3CC(C2)CC1C3 (centres undefined),-13,16µM*,-17%,2%,60%,8.2µM*
CCc1ccc(OCCCCCn2ccnc2)cc1,-30,18µM*,-15%,x,-17%,u
CCc1ccccc1OCC(=O)Nc1cccc(S(=O)(=O)N2CCCC2)c1,-3,16µM*,4%,0%,u,u
COc1ccc(NS(=O)(=O)c2cccc(C(=O)NNC(=O)c3ccc(Br)o3)c2)cc1,-13,5.8µM*,-8%,-4%,u,-53%
COc1ccc(-n2c(-c3ccc(C)cc3)cc3c2CC(C)(C)CC3=O)c(OC)c1,x,u,-100%,13%,u,15µM*
CCc1cccc(CC)c1NC(=S)NCCc1c(C)[nH]c2ccccc12,-21,u,-24%,11%,u,u
COc1ccc(-n2ncc3c2ncn2nc(-c4ccc(Cl)cc4Cl)nc32)cc1,x,-12%,9%,10%,x,13%
Cc1nc2ccccc2c(=O)n1CCc1ccccc1,38,u,-24%,x,9%,u
CCOC(=O)Cn1c(=O)oc2cc(S(=O)(=O)N3CCN(c4cc(C)ccc4C)CC3)ccc21,x,u,-19%,2%,u,18µM*
